Most compounds without a hit are left out; they make up all but 17% or so of the library.
TDP1 cell CPT: growth inhibition of DT40 Tdp1-/-;hTDP1 cells with camptothecin (screen for TDP1 inhibitors); chicken DT40 Tdp1-/-;hTDP1 cells + 20 nM CPT, ATP luminescence, 48 h; Potency, µM (series often up to 46.2 µM), without a hit: at the top dose activity change, negative = growth inhibition, actives largely listed as inhibitors; 420,000 tested, 12% active; AID 686979; also: % is scaled to controls: 0 for no effect and ±100 for the full control effect; nearly all actives have a fitted effect of over 55% in size
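Chicken DT40 Tdp1-/- cells complemented with human TDP1, 400 cells/well, exposed to compounds plus 20 nM camptothecin for at least 48 h at 37 C; viability read as ATP content by CellTiter-Glo luminescence.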
ClpP mod: qHTS Assay for Activators of ClpP; ATP-dependent Clp protease proteolytic subunit (Bacillus subtilis (strain 168)), P80244; purified B. subtilis ClpP, FRET peptide cleavage, 20 min; Potency, µM (highest dose often 57.5 µM), for inactives: at the top dose activity change, negative = active; 340,000 tested, 1.9% active; active = well fitted falling curve with a large enough effect; inconclusive = small, poorly fitted or top-dose-only effect; inactive = no such curve, though single readings can be large or run the other way; also: the source files actives as falling curves though it sought activators and does not explain the sign; nearly all actives have a fitted effect of over 65% in size
Target sequence (P80244 whole entry, looked up): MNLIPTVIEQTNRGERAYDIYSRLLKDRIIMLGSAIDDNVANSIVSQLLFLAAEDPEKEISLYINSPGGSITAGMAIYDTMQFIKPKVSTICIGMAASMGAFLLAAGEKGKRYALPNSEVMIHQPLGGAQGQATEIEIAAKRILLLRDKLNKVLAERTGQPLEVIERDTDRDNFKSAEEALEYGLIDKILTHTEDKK
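Purified B. subtilis ClpP, 10 microg/mL final in Tris/HCl pH8 with KCl, BSA, glycerol and Tween-20, cleaved an Abz/nitrotyrosine-quenched decapeptide. Fluorescence (ex 320, em 430) was read at 0 and 20 min at room temperature. Delta was normalized to 5.8 microM ADEP and DMSO/no-enzyme controls.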
DT40 TDP1 no CPT: qHTS for Inhibitors of human tyrosyl-DNA phosphodiesterase 1 (TDP1): qHTS in cells in absence of CPT. DT40 Tdp1-/- hTDP1 cells, no CPT, ATP luminescence, 48 h. Potency, µM (highest dose often 46.2 µM), without a hit: top-dose activity change, negative = growth inhibition, usual class: inhibitors. 420,000 tested, 15% active. AID 686978, 2013; also: % is scaled to controls: 0 for no effect and ±100 for the full control effect; nearly all actives have a fitted effect of over 55% in size
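Chicken DT40 Tdp1-/- cells complemented with human TDP1, screened without camptothecin (DMSO vehicle only), 400 cells/well. Compounds pin-transferred, cells incubated at 37 °C for at least 48 hr. Growth read as ATP-dependent luminescence (CellTiter-Glo, 30 min at RT).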
TDP1 block: inhibitors of human tyrosyl-DNA phosphodiesterase TDP1; recombinant TDP1, AlphaScreen DNA substrate cleavage; Potency, µM (titrated, usually from 130 µM), inactives show at the highest dose activity change, negative = inhibition, usual class: inhibitors; Q9NUW8; 350,000 tested, 0.28% active; also: % is scaled to controls: 0 for no effect and ±100 for the full control effect; nearly all actives have a fitted effect of over 40% in size
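Enzyme-compound mixtures sat 15 min at room temperature, followed by a 5 min reaction with 15 nM final substrate and 10 min with AlphaScreen beads. Recombinant human Tdp1 was used at 1 nM final.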
Numbers without * were called inactive; ! = repeats disagree; [ ] = another dose, or the depositor's remark. Unless noted, calls follow the shape of the dose curve; as a rule, active = well fitted curve in the direction sought with a large enough effect; inconclusive = small, poorly fitted or top-dose-only effect, or another doubt; inactive = no such curve, though single readings can be large; an effect the other way counts as inactive or inconclusive. Potency is read from the fitted curve at half-maximal effect.

How did CC(C)C(NCC(=O)Nc1ccccc1C(=O)NC1CC1)c1ccccc1 (stereo unspecified) do in these assays?
TDP1 cell CPT: 16.4µM*; DT40 TDP1 no CPT: inconclusive; TDP1 block: 1.1%

Results for O=C(c1cnccn1)N1CCC2(CCCN(c3ccncc3)C2)CC1 ?
TDP1 cell CPT: 2.4%; DT40 TDP1 no CPT: -12.2%

Results for CN(CC(=O)Nc1cccc(F)c1)C(=O)CCCN1C(=O)c2cccc3cccc(c23)C1=O ?
TDP1 cell CPT: inconclusive; ClpP mod: 14.1µM*; DT40 TDP1 no CPT: inconclusive; TDP1 block: 0.3%

Results for CCOC(=O)Cc1c(C)nc2c(-c3ccccc3)c(-c3ccccc3)[nH]n2c1=O ?
TDP1 cell CPT: inconclusive; ClpP mod: 22.4µM*; DT40 TDP1 no CPT: 16.4µM*; TDP1 block: 6.4%

What do the screens show for `CCOc1cc(S(=O)(=O)N2CCC(c3nc4ccccc4s3)CC2)c(OCC)cc1S(=O)(=O)N1CCCCC1`?
TDP1 cell CPT: inconclusive; ClpP mod: 11.9%; DT40 TDP1 no CPT: inconclusive; TDP1 block: 1.0%

What do the screens show for `Cc1ccc(SCC(c2ccccc2)N2CCN(C)CCC2=O)cc1` (stereo unspecified)?
TDP1 block: 7.9%

Results for COc1ccccc1N1CCN(CCCNC(=O)c2cnn(-c3cccc(Cl)c3)c2C2CCN(C(=O)OC(C)(C)C)CC2)CC1 ?
TDP1 cell CPT: 9.2µM*; ClpP mod: -1.7%; DT40 TDP1 no CPT: 7.31µM*; TDP1 block: 7.4%

Results for Cc1onc(-c2ccccc2Cl)c1C(=O)Oc1cccc2cccnc12 ?
TDP1 cell CPT: 4.11µM*; DT40 TDP1 no CPT: 2.91µM*; TDP1 block: 1.2%

Results for COc1ccc(Br)cc1CSC(=N)N ?
TDP1 cell CPT: inconclusive; DT40 TDP1 no CPT: inconclusive; TDP1 block: 6.2%

How did CCN(c1ccccc1)S(=O)(=O)c1ccc(NC(=O)c2ccco2)cc1 do in these assays?
TDP1 cell CPT: inconclusive; DT40 TDP1 no CPT: inconclusive; TDP1 block: 2.6%

Results for CC1(C)C(=O)N(c2ccccc2)C(=O)c2ccccc21 ?
TDP1 cell CPT: -6.8%; ClpP mod: -4.1%; DT40 TDP1 no CPT: inconclusive

How did Cc1ccc(S(=O)(=O)NC(=O)C2(C)CCN2C(=O)C2(c3ccc(Cl)cc3)CCC2)cc1 (stereo unspecified) do in these assays?
TDP1 cell CPT: -8.7%; ClpP mod: -2.8%; DT40 TDP1 no CPT: -8.4%

What do the screens show for `COc1ccc(/C=C2\Oc3cc(OCC(N)=O)ccc3C2=O)cc1OC`?
TDP1 cell CPT: inconclusive; ClpP mod: -6.3%; DT40 TDP1 no CPT: inconclusive

How did CCN1C(=NCc2cccc(Cl)c2)N[C@@H](c2cccc(F)c2)C(C(=O)OC)=C1C do in these assays?
TDP1 cell CPT: inconclusive; ClpP mod: -0.6%; DT40 TDP1 no CPT: 18.4µM*

What do the screens show for `CCOCCCNC(=S)NCCCNc1nc2c(C)cc(C)cc2cc1C#N`?
TDP1 cell CPT: 8.2µM*; ClpP mod: 4.2%; DT40 TDP1 no CPT: 18.4µM*; TDP1 block: -6.2%

How did CC(C)Cc1nc2sc3c(c2c(=O)n1N)CC(C(C)C)OC3 (stereo unspecified) do in these assays?
TDP1 cell CPT: 16.4µM*; ClpP mod: -0.1%; DT40 TDP1 no CPT: 2.59µM*; TDP1 block: -1.4%

What do the screens show for `C[C@@]1(O)C(O)[C@@H](CO)O[C@H]1n1cnc2c(NC3CCCC3)nc(Cl)nc21` (stereo partly specified)?
TDP1 block: 4.5%

What do the screens show for `COc1ccc(C)cc1-n1nnnc1SCc1nc(N)nc(N(C)C)n1`?
TDP1 cell CPT: 4.61µM*; ClpP mod: -3.1%; DT40 TDP1 no CPT: 6.51µM*

Results for COc1cccc(OC)c1C(=O)Nc1nc(-c2ccccc2)cs1 ?
TDP1 cell CPT: -23.1%; DT40 TDP1 no CPT: -16.4%

What do the screens show for `CCOc1ccc(NC(=O)CSc2nccn2-c2cccc(C)c2C)cc1`?
TDP1 cell CPT: 18.4µM*; ClpP mod: 0.9%; DT40 TDP1 no CPT: 18.4µM*; TDP1 block: 8.8%

Results for COc1cccc2cc(C(=O)N3CCN(c4ccccc4F)CC3)c(=O)oc12 ?
TDP1 cell CPT: -7.9%; ClpP mod: -7.6%; DT40 TDP1 no CPT: 12.1%; TDP1 block: 6.6%

How did CC(C)N1C(=O)C(O)(c2c[nH]c3ccccc23)c2ccccc21 (stereo unspecified) do in these assays?
TDP1 cell CPT: -21.7%; ClpP mod: -1.6%; DT40 TDP1 no CPT: inconclusive; TDP1 block: 0.6%

What do the screens show for `Cc1cc(-n2cnnn2)cc(C)c1S(=O)(=O)NCCOc1ccccc1`?
TDP1 cell CPT: 0.2%; ClpP mod: 0.0%; DT40 TDP1 no CPT: -8.8%; TDP1 block: 1.6%

How did O=C(Nc1nc2c(F)cccc2s1)c1ccc([N+](=O)[O-])o1 do in these assays?
TDP1 cell CPT: 13µM*; ClpP mod: -1.5%; DT40 TDP1 no CPT: 16.4µM*

How did O=C1N[C@@H](Cc2ccccc2)C(=O)N2[C@@H]3N(S(=O)(=O)c4ccccc4)c4ccccc4[C@]3(Br)C[C@@H]12 do in these assays?
TDP1 cell CPT: inconclusive; ClpP mod: 0.4%; DT40 TDP1 no CPT: inconclusive

Results for O=C(NCCCN1CCOCC1)C1Cc2c(ccc3ccccc23)O1 (stereo unspecified) ?
TDP1 cell CPT: inconclusive; ClpP mod: -2.0%; DT40 TDP1 no CPT: inconclusive; TDP1 block: 0.0%

What do the screens show for `O=C(NCc1ccncc1)c1cnn(-c2nccc(-c3cccs3)n2)c1C1CC1`?
TDP1 cell CPT: -7.5%[9.04 µM]; DT40 TDP1 no CPT: -10.6%

Results for CCN1CCN(Cc2ccc(NC(=O)c3cc(NC(=O)c4cc(C)on4)cc(OC)c3)cc2C(F)(F)F)CC1 ?
TDP1 cell CPT: 14.6µM*; ClpP mod: -0.3%; DT40 TDP1 no CPT: 16.4µM*

How did CN(C)Cc1csc(NC(=O)Nc2ccccc2C(C)(C)C)n1 do in these assays?
TDP1 cell CPT: inconclusive; ClpP mod: 0.3%; DT40 TDP1 no CPT: -20.4%

What do the screens show for `O=C(c1ccc(COc2ccccc2Br)o1)N1N=C(C(F)F)CC1(O)C(F)F` (stereo unspecified)?
TDP1 cell CPT: 18.4µM*; ClpP mod: 3.8%; DT40 TDP1 no CPT: 25.9µM*; TDP1 block: 0.0%

How did COc1ccc2nc(C)cc(N3CCOCC3)c2c1 do in these assays?
TDP1 cell CPT: -26.3%; ClpP mod: -1.1%; DT40 TDP1 no CPT: -24.5%; TDP1 block: 4.5%

Results for CCCCC1C(=O)CC[C@H]2[C@@H]1CC(=O)[C@@H]2C/C=C\CCCC(=O)O (stereo partly specified) ?
TDP1 cell CPT: inconclusive; ClpP mod: -0.7%; DT40 TDP1 no CPT: 20.6µM*; TDP1 block: -5.5%

Results for COc1cccc(N2CCN(C(=O)CCn3c(=S)[nH]c4cc5c(cc4c3=O)OCO5)CC2)c1 ?
TDP1 block: 1.0%

Results for CCN(C(=O)Cn1ncc2c(=O)oc3ccc(C)cc3c21)c1cc(OC)ccc1OC ?
TDP1 cell CPT: inconclusive; ClpP mod: 1.3%; DT40 TDP1 no CPT: inconclusive; TDP1 block: 6.4%

Results for CCCCCCc1ccc(N2C[C@H](CCCCC)[C@@H](CC(=O)NCc3ccc(OC)cc3)C2=O)cc1 ?
TDP1 cell CPT: inconclusive; ClpP mod: -3.7%; DT40 TDP1 no CPT: 12.6µM*

Assay outcomes (PubChem BioAssay)
